Bioassay records (PubChem)
HCT116 PTEN-null: growth suppression of PTEN-null HCT116, primary screen, cell-based, CellTiter-Glo. hit rate 1.2% among 140,000. AID 827, 2007. viability, % at 10 µM. HCT116 PTEN-null viability, 60 h; hits give low values;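 active means viability at or below a set limit, 4 SD under the median of all tested compounds, cut at about 3.7% in these data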;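 further: PTEN knockout HCT116 line with beta catenin targeted HCT116 as companion control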
Autophagy mod: autophagy modulators in MEF cells, primary screen, imaging, high-content, MEF GFP-LC3. MEF GFP-LC3 puncta imaging; test concentration mostly 10 µM. calls only at 10 µM (by protocol). hit rate 0.98% among 190,000;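 active means percentage of spot-positive cells more than 3 SD above its plate mean, without a fluorescence outlier flag or 80% toxicity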;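 further: spot-positive cell cutoff set from DMSO-treated cells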
Insulin prom up: insulin promoter activators in MIN6 cells, imaging, high-content screening, mouse beta cells | hit rate 0.3% among 190,000 | MIN6 insulin promoter-GFP reporter; hits give high values | z-score at 5 µM | AID 1625, 2009;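 active means z-score above 3 at 5 µM with at least 500 cells counted in the well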
Insulin prom inh: inhibitors of insulin promoter-driven GFP, primary screen, imaging, TRM-6 cells (human fetal islet line), eGFP reporter, cell count. reporter expression induced with tamoxifen. inhibition, % at 2 µM. hit rate 0.9% among 130,000;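 active means inhibition above the mean plus 3 SD, with well images judged a real hit on visual review, cut at about 60% in these data, passing the limit was not always enough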
HCT116 bCat-KO: primary screen for growth suppressors in beta-catenin knockout HCT116 cells (colon tumor, human); HCT116 beta-catenin knockout viability, CellTiter-Glo, 60 h; hits give low values; viability, % at 10 µM; hit rate 1.5% among 140,000;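 active means viability at or under a set limit, the compound median less 4 SD, cut at about 6% in these data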;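 further: 0% = Hyamine 1622 control at 20 µM and 100% = untreated cell control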
L major viab: Leishmania major promastigote growth inhibition, primary screen; inhibition, % at 10 µM; hit rate 9% among 200,000; Leishmania major promastigotes, resazurin fluorescence viability; in the data active means inhibition above about 50%;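 further: promastigotes grown with compound for 44 hours at 28 °C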
* = called active by the depositor; i = inactive; u = inconclusive; x = no result given; + = active, no number. An excerpt weighted towards active compounds, which were near 9.6% of everything screened.

SMILES | HCT116 PTEN-null | Autophagy mod | Insulin prom up | Insulin prom inh | HCT116 bCat-KO | L major viab
O=C(COc1ccccc1Cl)N1CCN(c2ccc(F)cc2)CC1 | 84 | i | -0.84 | 17 | 84 | -3
Cc1ccccc1N1C(=O)CC(N(O)c2ccccc2)C1=O (stereo unspecified) | 99 | i | x | -67 | 99 | -8
CC1(C)CC(CCNC(=O)c2ccco2)CC(C)(C)N1 | 104 | i | 0.96 | 0 | 87 | -3
O=C(c1cn(-c2ccccc2)nc1-c1ccncc1)N1CCCCC1 | 98 | i | -0.2 | 10 | 100 | -4
Cc1ccccc1C(=O)Oc1cccc(Nc2ncnc3ccccc23)c1 | x | i | x | 20 | x | 57*
Cc1ccccc1CN1CCN(S(=O)(=O)c2ccc(F)cc2)CC1 | 92 | i | -0.4 | -31 | 99 | 40
COc1ccc2cc(C(C)c3nc4ccccc4c(=O)n3N)ccc2c1 (stereo unspecified) | 84 | i | 0.15 | 0 | 78 | -6
CC(=O)n1cc([C@H]2C=C(C(=O)N3CCN(Cc4ccccc4)CC3)O[C@@H](OCCCCO)C2)c2ccccc21 | x | i | x | x | x | 11
O=Cc1cn(-c2ccccc2)nc1-c1ccncc1 | x | i | 0.44 | x | x | 14
O=C(CCCN1C(=O)/C(=C/c2cccs2)SC1=S)Nc1ccc(C(=O)O)cc1 | x | i | -0.38 | x | x | -9
CCC(C)OC(=O)C[N+](C)(C)CCOC1CC2CCC1(C)C2(C)C (stereo unspecified) | x | i | -4.7 | x | x | 96*
c1ccc(CN2CCN(CCOCCOc3cccc4ccccc34)CC2)cc1 | x | i | -1.2 | x | x | 14
CC[C@@H]1C=C(C)C[C@H](C)C[C@H](OC)[C@H]2O[C@@](O)(C(=O)C(=O)N3CCCC[C@H]3C(=O)O[C@H](/C(C)=C/[C@@H]3CC[C@@H](O)[C@H](OC)C3)[C@H](C)[C@@H](O)CC1=O)[C@H](C)C[C@@H]2OC | 68 | i | 0.2 | -32 | 70 | 90*
CCOc1cc(/C=N\NC(=O)CN2CCOCC2)ccc1OCc1ccc(F)cc1 | 106 | i | -0.19 | -4 | 103 | 0
Cc1cccc2c(N)c3c(nc12)CCCC3 (tested in a mixture with another compound) | x | i | -0.53 | -42 | x | 67*
O=C1N/C(=C/c2ccc(N3CCCC3)cc2)C(=O)N1c1ccccc1 | 85 | + | 0.57 | -24 | 83 | 69*
O=[N+]([O-])c1cc2c(cc1/C=N/n1c(-c3ccccn3)n[nH]c1=S)OCO2 | 96 | i | -0.21 | -26 | 91 | 53*
CCOC(=O)c1c(N)c2cc([N+](=O)[O-])ccc2n1C | x | x | -0.66 | x | x | x
Cc1cccc(NC(=O)CN2C(=O)N/C(=C/c3cc(C)n(C)c3C)C2=O)c1 | x | i | -0.15 | 83* | x | -7
Cc1ccc(NC(=O)CSc2nnc(Cc3cccn3C)n2-c2ccc(F)cc2)c(C)c1 | 70 | i | -0.24 | x | 70 | 62*
Clc1ccc2c(N/N=C/c3ccccc3Br)ccnc2c1 | 7 | i | 0.2 | u | 16 | 99*
CC(C)NC(=O)NC(=O)CSc1nnc(C(F)(F)F)n1C | x | i | -0.54 | x | x | 2
O=C(CCCn1c(=O)oc2ccccc21)NC1CCCCCC1 | x | i | -0.88 | x | x | 1
CCOc1ccc(Br)cc1/C(C)=N\NC1=NCCN1 | 15 | i | -2.8 | -11 | 14 | 95*
COc1ccc(/C=C2\SC(=S)N(CC(=O)NCCO)C2=O)cc1 | x | i | -1.5 | x | x | -5
SMILES | HCT116 PTEN-null | Autophagy mod | Insulin prom up | Insulin prom inh | HCT116 bCat-KO | L major viab
O=C(c1nn2cccnc2c1Cl)N1CCN(c2ccccc2)CC1 | 98 | + | 0.21 | 19 | 92 | -4
N#Cc1cc2c(nc1Cl)CCCC2 | 110 | i | -0.01 | 27 | 99 | 73*
O=C(Nc1ccc(N2CCCCC2)cc1)c1cccnc1 | 93 | i | 3.4* | 10 | 89 | 3
COc1ccc2nc(NC(=O)CNS(=O)(=O)c3cccs3)sc2c1 | 91 | i | x | 19 | 93 | 89*
Cc1cc(OC(=O)c2c(Cl)cc(Cl)cc2Cl)nc(C)n1 | 88 | i | 1.4 | x | 93 | -3
CCOC(=O)C1C(=O)CC(C)(O)C(C(=O)OCC)C1c1cccc(OC(F)(F)C(F)F)c1 (stereo unspecified) | 70 | i | 0.08 | -31 | 76 | -5
Clc1ccc(Cn2c(-c3cccnc3Cl)nc3ccccc32)c(Cl)c1 | 66 | i | 0.2 | x | 68 | 99*
